Hits are enriched below; roughly 2.6% of the tested compounds scored in any of these assays.
PHOSPHO1 inh – inhibitors of human PHOSPHO1 phosphatase; inhibition, % at 13.3 µM; 290,000 tested, 1.1% active; Q8TCT1; recombinant PHOSPHO1, absorbance phosphatase assay; in the data active = inhibition above about 60%
AI-2 QS modul – Vibrio harveyi AI-2 quorum sensing modulation; Vibrio harveyi JMH597 AI-2 luminescence/OD600 ratio, 9 h; hits give low values; strain lacks LuxN and CqsS sensors; 0 = neutral-control median; activity change, % at 7.5 µM; 300,000 tested, 0.4% active; in the data active = activity change below about -75%, passing the limit was not always enough;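 also: luminescence divided by OD600 gain over 9 h not by final OD600 alone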
MLLE-PAM2 inh – blocks PAM2 peptide binding to the PABP1 MLLE domain; inhibition, % at 20 µM; 360,000 tested, 0.36% active; P11940; AID 588489; GST-MLLE / FITC-PAM2 fluorescence polarization; in the data active = inhibition above about 35%, passing the limit was not always enough;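 also: plate controls were DMSO wells with GST-MLLE for no effect and wells lacking GST-MLLE protein for full effect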
PABP FP inh – blocks human PABP binding to poly(A) RNA | P11940 | fluorescence polarization | calls only at 35 µM | 290,000 tested, 1% active;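 also: calls also rest on retests at 20 µM and on dose response follow-up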
eIF4H FP inh – inhibitors of RNA binding by human eIF4H. 290,000 tested, 0.94% active. inhibition, % at 35 µM. eIF4H fluorescence polarization binding assay. Q15056;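 also: calls also rest on retests at 20 µM and on dose response follow-up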
ABCB6 inh 2 – inhibitors of human ABC transporter ABCB6 | fluorescence ratio to DMSO, % at 10 µM | Q9NP58 | K562-ABCB6 porphyrin accumulation, flow cytometry, 1 h; hits give low values | 360,000 tested, 0.19% active;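 active = fluorescence ratio to DMSO below 75%, the collection mean minus 3 SD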;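 also: signal is porphyrin accumulated inside mitochondria; 100% equals median channel fluorescence of DMSO control wells; lower ratio means ABCB6 inhibition with less porphyrin fluorescence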
JMH597 growth – retest: inhibitors of Vibrio harveyi JMH597 growth; growth inhibition, % at 7.5 µM; AID 2726; 750 tested, 1% active; OD600 absorbance, 9 h; lacks LuxN and CqsS sensors; shares compounds with AI-2 QS modul;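 active = every replicate shows growth inhibition above 50%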
BB721 const-QS lum – retest counter-screen: lowers luminescence of constitutive-QS Vibrio harveyi BB721; 9 h; AID 2727; 750 tested, 95% active; shares compounds with AI-2 QS modul; inhibition, % at 7.5 µM;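 active = inhibition above about 80% in every replicate, not just on average, limit read from the data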
BB721 growth – retest Vibrio harveyi BB721 growth inhibition; shares compounds with AI-2 QS modul; OD600 absorbance, 9 h; growth inhibition, % at 7.5 µM; 750 tested, 3% active; AID 2728;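 active = every replicate shows growth inhibition above 50%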
JMH597 AI-2 mod – Vibrio harveyi AI-2 signaling luminescence modulation – JMH597 strain, confirmation. shares compounds with AI-2 QS modul. Vibrio harveyi JMH597 AI-2 quorum sensing luminescence, 9 h; luxN and CqsS knockout, AI-2 only. inhibition, % at 7.5 µM. 750 tested, 97% active;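 active = every replicate shows more than 75% inhibition of signal versus neutral control wells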
Numbers without * were called inactive; i = inactive; ? = inconclusive; . = no result shown. Unless noted, no rule for the calls is given here.

SMILES | PHOSPHO1 inh | AI-2 QS modul | MLLE-PAM2 inh | PABP FP inh | eIF4H FP inh | ABCB6 inh 2 | JMH597 growth | BB721 const-QS lum | BB721 growth | JMH597 AI-2 mod
CCc1nc2ccc(C(=O)Nc3cccc(OCC(=O)N(C)C)c3)cn2c1N(CC)CCOC | . | . | 0 | . | . | 93 | . | . | . | .
CCCCCCCCN1C(=O)[C@H](CC(=O)NCc2cccc(C(F)(F)F)c2)C[C@@]2(C(=O)OC)CCCCC=C12 | . | . | . | . | . | 92 | . | . | . | .
O=C(/C=C/c1ccc(F)cc1)NCCC1=CCCCC1 | -18 | -89* | -7 | i | -6 | 94 | ? | 97* | 25 | 98*
Clc1ccc2oc(-c3cccnc3)nc2c1 | 54 | 17 | -11 | i | 4 | 95 | . | . | . | .
COc1ccc(-c2nc3ccc(Br)cn3c2Cc2ccsc2)cc1OC | . | . | -30 | . | . | 97 | . | . | . | .
COC(=O)[C@]12CCCCC=C1N(CCC1=CCCCC1)C(=O)[C@H](CC(=O)NCc1ccccc1)C2 | . | . | . | . | . | 105 | . | . | . | .
O=C(CCl)NN1C(=O)NC(c2ccccc2)(c2ccccc2)C1=O | 10 | -95* | -4 | i | -13 | 85 | 25 | 98* | -226 | 98*
c1ccc2oc(SCc3cn4ccccc4n3)nc2c1 | 7 | -78* | -9 | i | 8 | 96 | 3 | 92* | 3 | 95*
Cc1cccc(OCCC(=O)Nc2ccc(F)c(Cl)c2)c1 | -1 | -86* | 1 | i | -6 | 97 | 23 | 94* | 32 | 95*
O=C(NCc1ccc(Cl)cc1)Nc1ccc(F)cc1 | 33 | ? | 7 | i | -3 | 100 | -19 | 96* | -8 | 96*
Cc1ccc(SCCNS(=O)(=O)c2ccc(F)cc2)cc1 | 3 | -94* | -6 | i | -4 | 89 | 27 | 94* | -141 | 95*
CC(=O)NC(c1cccc(F)c1)c1nc(-c2cnn(C)c2)cs1 (centres undefined) | . | . | 9 | . | . | 95 | . | . | . | .
Cn1c(NCCc2ccncc2)nc2cc(-c3ccccc3)sc2c1=O | . | . | -7 | . | . | 98 | . | . | . | .
Clc1ccc(OCc2nc(-c3ccncc3)no2)c(Cl)c1 | 2 | 10 | 2 | i | -4 | 90 | . | . | . | .
CN(C)S(=O)(=O)c1ccc(Oc2ccccc2)cc1 | 6 | -93* | 5 | i | -6 | 93 | -8 | 84* | -56 | 99*
c1ccc(CSc2nnc(-c3ccncc3)o2)cc1 | -14 | -88* | -3 | i | -2 | 93 | -16 | 95* | -26 | 96*
O=C(COc1ncnc2ccccc12)Nc1cccc([N+](=O)[O-])c1 | 4 | -96* | 1 | i | -1 | 98 | -9 | 98* | -41 | 99*
O=C(COc1ccccc1F)Nc1ccc(S(=O)(=O)NCc2ccco2)cc1 | -22 | -92* | -12 | i | 1 | 95 | 29 | 99* | -12 | 99*
CCOc1ccc(-n2ccc(=O)c(C(=O)Nc3ccc(S(=O)(=O)Nc4nccs4)cc3)n2)cc1 | 45 | 20 | 9 | i | 34 | 96 | . | . | . | .
Cn1nc(C(C)(C)C)cc1C(=O)N1CCCCC1c1cc(C(=O)Nc2ccc(F)c(Cl)c2)no1 (centres undefined) | . | . | -4 | . | . | 93 | . | . | . | .
CC(C)C(=O)N1CCCC1(C)C(=O)Nc1ccc(F)cc1 (centres undefined) | . | . | -2 | . | . | 116 | . | . | . | .
CC(C)c1ccc(OCC(=O)N2CCc3ccccc3C2)cc1 | 24 | ? | 5 | i | -3 | 100 | 12 | 85* | 12 | 90*

Source: PubChem (several laboratories)
